What all share (assay): NCI-60 one-dose screen, 48 h (100 = growth as untreated, 0 = no growth, -100 = all killed)
For experiment [1], the system named is A549/ATCC NSCLC. The conditions noted are these: 10 µM unless noted.
Experiment [2] relates to DU-145 prostate. The following applies: 10 µM unless noted.
The test system of experiment [3] is RXF 393 renal. The following applies: 10 µM unless noted.
Experiment [4] relates to SF-295 CNS. The conditions noted are these: 10 µM unless noted.
The subject of experiment [5] is UACC-257 melanoma. The following applies: 10 µM unless noted.
Experiment [6] concerns HT29 colon. The following applies: 10 µM unless noted.
Experiment [7] deals with SNB-75 CNS. The following applies: 10 µM unless noted.
The subject of experiment [8] is SK-MEL-2 melanoma. The following applies: 10 µM unless noted.
The subject of experiment [9] is ACHN renal. The following applies: 10 µM unless noted.
The subject of experiment [10] is CAKI-1 renal. The following applies: 10 µM unless noted.
The subject of experiment [11] is OVCAR-5 ovarian. The following applies: 10 µM unless noted.
Experiment [12] relates to OVCAR-4 ovarian. The conditions noted are these: 10 µM unless noted.
In experiment [13] the test system is SK-OV-3 ovarian. The conditions noted are these: 10 µM unless noted.
The test system of experiment [14] is HS 578T breast. The conditions noted are these: 10 µM unless noted.
For experiment [15], the system named is T-47D breast. The following applies: 10 µM unless noted.
The subject of experiment [16] is BT-549 breast. The conditions noted are these: 10 µM.
Experiment [17] has as its system K-562 leukemia. The conditions noted are these: 10 µM unless noted.
Experiment [18] has as its system A498 renal. The conditions noted are these: 10 µM unless noted.
For experiment [19], the system named is HL-60(TB) leukemia. The conditions noted are these: 10 µM unless noted.
The subject of experiment [20] is NCI/ADR-RES ovarian. The conditions noted are these: 10 µM unless noted.

The values below come from PubChem BioAssay (NCI).

This is part of a sample that, as a whole, favours compounds with a hit. Of some 83,000 tested, about 20% had one in any assay.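 Single-concentration screen, 48 h exposure, 96-well plates. Endpoint: percent growth. Below 10 = active.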 Unmarked numbers belong to inactive results. Calls of active or inactive are those of the source.

`C=C=[CH][Sn]([c]1ccccc1)([c]1ccccc1)[c]1ccccc1`: the growth in experiment [1] was -58.7% (active); in experiment [2], -91.1% (active); in experiment [3] it was -83.5% (active); in experiment [4], -42.7% (active); in [5] it was -37.2% (active); in [6], -72.1% (active). Also, the growth was 14.2% in experiment [7]; -30.6% (active) in [8]; -49.4% (active) in experiment [9]; -40.4% (active) in experiment [10]; -60.3% (active) in experiment [11]; -40.2% (active) in experiment [12]. Also, the growth in experiment [13] is -57.1% (active); in experiment [14], 27%; in experiment [15] it was -36.7% (active); in [16] it was -34.9% (active).

In the case of `O=CN1N=C(c2ccccc2)CC1c1sc(N(CCCl)CCCl)nc1Cl` (stereo not drawn), the growth is 88.4% in [1]; 111% in experiment [2]; 78.1% in [17]; 108% in experiment [3]; 94.8% in experiment [4]; 97.4% in experiment [5]. Further, the growth in experiment [6] was 92.2%; in experiment [7], 72%; in experiment [8] it was 77.2%; in [9], 90.9%; in experiment [10] it was 79.6%; in [18] it was 123%. For the same molecule, the growth in experiment [19] is 94%; in experiment [11] it was 90.6%; in [12] it was 96.2%; in [13] it was 79.2%; in experiment [14] it was 90.2%; in [20], 93.6%. Further, the growth is 83% in experiment [15] and 95.3% in experiment [16].

Take `O=CC(Br)C(Br)c1ccccc1` (stereo not drawn): the growth in experiment [1] is 97.6%; in [2], 77%; in experiment [17], 41.2%; in [3], 86.8%; in [4], 97.9%; in experiment [5], 93.8%. Moreover, the growth is 71.4% in [6]; 92.6% in experiment [7]; 112% in experiment [8]; 86.2% in experiment [9]; 92.9% in [10]; 102% in experiment [18]. The growth in experiment [19] is 26.3%; in experiment [11], 98%; in [12], 104%; in experiment [13] it was 109%; in experiment [14], 97.2%; in [20], 100%. Moreover, the growth in experiment [15] is 37.2%; in experiment [16] it was 99.7%.

As for `O=CN1N=C(c2ccc3c(c2)OCO3)CC1c1sc(N(CCCl)CCCl)nc1Cl` (stereo not drawn), the growth in experiment [1] is 83.9%; in experiment [2] it was 107%; in [17] it was 85.4%; in experiment [3], 109%; in experiment [4], 104%; in experiment [5], 84.4%. The growth in experiment [6] is 97.9%; in experiment [7], 90.8%; in experiment [8], 92.9%; in experiment [9] it was 93.4%; in [10] it was 82.1%; in experiment [18], 97.7%. In addition, the growth in experiment [19] was 88.6%; in experiment [11], 90.1%; in experiment [12], 100%; in experiment [13], 90%; in experiment [14], 79.8%; in [20], 101%. Further, the growth in experiment [15] is 84.1%; in experiment [16], 94.7%.

On to `CN1CCN(C(=O)COc2ccc(/C=C3\CC4C5CC=C6CC(Cl)CCC6(C)C5CCC4(C)C3=O)cc2)CC1` (stereo not drawn), for which the growth is 65% in experiment [1]; 64.9% in [2]; 18.3% in [17]; 79% in [3]; 82.8% in experiment [4]; 38.8% in experiment [5]. In addition, the growth is -9.75% (active) in experiment [6]; 86.8% in experiment [7]; 89.8% in [8]; 80.1% in [9]; 70.1% in [10]; 75.3% in experiment [18]. The growth in [19] is 38.3%; in [11], 99.7%; in experiment [12] it was 70.7%; in experiment [13], 85.8%; in [20], 69.2%; in experiment [15], 71.2%. The growth in [16] is 87.3%.

For the molecule `CNC(C)Cc1ccccc1` (stereo not drawn) (tested in a mixture with another compound), the growth in experiment [1] was 92.3%; in [2], 108%; in experiment [17] it was 88.9%; in [3] it was 105%; in experiment [4], 97.7%; in [5], 109%. The growth was 107% in experiment [6]; 100% in experiment [7]; 95.7% in [9]; 102% in experiment [10]; 92.5% in [18]; 88.1% in [11]. Also, the growth in experiment [12] was 104%; in experiment [13], 92.8%; in [14], 106%; in [20], 104%; in experiment [15] it was 90.5%; in [16], 109%.

As for `CO[C@@H]1[C@H](OC(=O)NC(=O)CCl)CC[C@]2(CO2)[C@H]1[C@@]1(C)O[C@@H]1CC=C(C)C`, the growth is 59.1% in experiment [1]; 59.8% in experiment [2]; 47.2% in experiment [17]; 68.2% in experiment [3]; 75.1% in experiment [4]; 44.3% in experiment [5]. Also, the growth in experiment [6] is 58.1%; in [7] it was 41.7%; in experiment [8] it was 82.3%; in experiment [9], 60.7%; in experiment [10], 67.2%; in experiment [18] it was 103%. The growth is 49.1% in experiment [19]; 72.3% in experiment [11]; 47.8% in experiment [12]; 93.7% in experiment [13]; 61.2% in experiment [14]; 75.9% in experiment [20]. Besides, the growth in experiment [15] was 64.6%; in experiment [16], 61.2%.

As to `COc1cc2c(cc1OC)CN(C)C(C)C2` (stereo not drawn), the growth in experiment [1] is 93.6%; in [2], 109%; in experiment [17], 101%; in experiment [3] it was 118%; in experiment [4], 99%; in [5] it was 104%. Also, the growth in experiment [6] is 93.2%; in experiment [7], 87.3%; in [8], 100%; in [9], 106%; in experiment [10], 101%; in experiment [18], 84%. For the same molecule, the growth in experiment [19] was 87.9%; in experiment [11], 101%; in experiment [12], 103%; in experiment [13], 103%; in [14], 107%; in experiment [20], 101%. The growth was 97.3% in [15] and 115% in experiment [16].
